Source: PubChem BioAssay AID540355 (National Center for Advancing Translational Sciences (NCATS), 2011)
The other results are listed elsewhere or left out. Inconclusive results are not listed. Active and inactive are the calls of the source. Calls follow the shape of the dose curve; as a rule, active = well fitted inhibition curve with a large enough effect; inconclusive = small, poorly fitted or top-dose-only effect; inactive = no such curve, though single readings can be large or run the other way.

What follows are molecules tested against 4'-phosphopantetheinyl transferase Sfp (Bacillus subtilis (strain 168)) (UniProt P39135) (assay: Gel-Based Assay for Inhibitos of Bacillus subtilis Sfp phosphopantetheinyl transferase (PPTase): Chemistry Optimization Followup). Conditions: purified Sfp PPTase, gel-based product detection; series mostly up to 250 µM; activity change, negative = inhibition: at the top concentration.
Source text: The covalent attachment of a phosphopantetheinyl (4'-PP) arm to a variety of synthases and other proteins is a key posttranslational protein modification. The 4'-PP is installed on the proteins post-translationally from coenzyme A (CoA) on a conserved serine residue by action of phosphopantetheinyl transferase (PPTase) enzymes. Phosphopantetheinylation is essential for synthase activity, and removal of the PPTase gene precludes natural product synthesis in microorganisms, or in the case of fatty acid biosynthesis, renders the organism unviable. PPTase enzymes belong to a distinct structural superfamily. Within bacteria, these enzymes are grouped into two classes based upon primary structure, the AcpS-Type and Sfp-Type PPTases.
Sfp-type PPTases, corresponding to an activator of surfactin production in Bacillus subtilis, are responsible for modifying type I polyketide and nonribosomal peptide synthases of prokaryotes. Sfp-type PPTases are responsible for the activation of a variety of pathogen-associated virulence factors. Among these compounds are toxins such as mycolactone from Mycobacterium ulcerans, siderophores such as vibriobactin from Vibrio cholerae or mycobactin from Mycobacterium tuberculosis, as well as the mycolic acids which form the waxy cell wall of Mycobacteria. The biosyntheses of these natural products are considered attractive targets for drug design.
In this assay, compounds were evaluated by monitoring of fluorescence transfer to whole carrier protein substrates via polyacrylamide gel electrophoresis. See Yasgar, et al. (PMID: 20094656) for further details on assay. This assay was used to evaluate follow-up compounds from the primary screen (AID: 1490).
NIH Chemical Genomics Center [NCGC]
NIH Molecular Libraries Probe Centers Network [MLPCN]
Assay Submitter (PI): Michael Burkart, University of California, San Diego
A DMSO solution of confirmed hits (0.5 microL) was added to a 1.33X enzyme solution (15 microL, containing 26.6 nM Sfp, 66 mM HEPES, 13.3 mM MgCl2, 0.0133% NP-40, 0.133% BSA, pH 7.6). After a 10 minute incubation, the enzymatic reaction was initiated by the addition of 4 X substrate solution (4 microL, containing 50 microM Rhodamine CoA and 50 microM apo-Actinorhodin-ACP). The reactions were terminated after a 30 minute incubation at room temperature by the addition of 2X quench solution (20 microL, containing 4 M Urea, 25 mM EDTA, 0.004% phenol red, pH 8.0). Samples were separated under native conditions on a 20% polyacrylamide gel using standard Laemmli conditions. Following the run, gels were imaged with a Chemi-Doc Plus imager (Bio-Rad, Hercules, CA) and band intensity quantified using the ImageJ software package. Pixel density values were normalized to control wells (SCH202676) and fit with the 4-parameter Hill equation using in-house tools.

Chain of 4'-phosphopantetheinyl transferase Sfp (Bacillus subtilis (strain 168)) (P39135 whole entry, looked up): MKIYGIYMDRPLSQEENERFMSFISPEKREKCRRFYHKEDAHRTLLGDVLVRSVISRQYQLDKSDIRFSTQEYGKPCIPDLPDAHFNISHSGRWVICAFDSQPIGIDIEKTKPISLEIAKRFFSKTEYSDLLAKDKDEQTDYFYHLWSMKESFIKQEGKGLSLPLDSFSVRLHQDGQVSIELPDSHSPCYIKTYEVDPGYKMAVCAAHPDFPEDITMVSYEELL

Row | Compound | Potency | activity change, negative = inhibition
1 | Cc1cc(C)nc(NC(=S)N2CCN(c3ccc4nonc4c3)CC2)c1 | 10 µM (active) | 
2 | Cc1cc(C)nc(NC(=S)N2CCN(c3cccc(C(F)(F)F)c3)CC2)c1 | 1.58 µM (active) | 
3 | COc1cccc(NC(=S)N2CCN(c3ccc(Cl)cc3Cl)CC2)n1 |  | 44.2% (inactive)
4 | COc1ccnc(NC(=S)N2CCN(c3ncc(C(F)(F)F)cc3Cl)CC2)c1 | 3.02 µM (active) | 
5 | COc1cccc(NC(=S)N2CCN(c3ccccc3C(F)(F)F)CC2)n1 |  | 61.4% (inactive)
6 | Cc1ccc(N2CCN(C(=S)Nc3cc(C)ccn3)CC2)cc1 | 3.16 µM (active) | 
7 | Cc1cc(C)nc(NC(=S)N2CCN(c3cccc(C#N)c3)CC2)c1 | 10 µM (active) | 
8 | FC(F)(F)c1cccc(N2CCN(C(=S)Nc3ccncc3)CC2)c1 |  | 5.42% (inactive)
9 | Cc1cc(C)nc(NC(=S)N2CCN(c3ccc(Cl)cc3C(F)(F)F)CC2)c1 | 6.75 µM (active) | 
